PubChem BioAssay AID687021 (Broad Institute, 2013)
Calls of active or inactive are those of the source.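 The calls were made as follows: active = compounds lowering luciferase light whose fitted half-effect concentration is at most twice the top tested dose; inconclusive = flat curve with 30 to 70% inhibition, or poor fit; inactive = the rest.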

test: luciferase signal loss, tTA control fusion, HeLa F-luc tTA cells, dry powder, counter-screen for HIV Env fusion inhibitor project, dose response (AID 687021); details: luciferase luminescence counterscreen; series mostly up to 35 µM; activity change, negative = inhibition: at the top concentration

SMILES | activity change, negative = inhibition | outcome
CCOc1ccc(C(=O)C2CCN(CC(=O)Nc3ccccc3N3CCOCC3)CC2)cc1 | 15.7% (inactive) | –
Cn1c(C(=O)N2CCN(c3nc4ccccc4s3)CC2)cc2sccc21 | 67.4% (inactive) | –
CCCn1nc(C(=O)Nc2ccc3nc(N4CCOCC4)sc3c2)ccc1=O | 2.85% (inactive) | –
O=S(=O)(NCc1ccncc1)c1ccc2c(c1)OCCO2 | – | inactive
Cc1ccc(-c2nnc3ccc4c(C(F)(F)F)cc(C(F)(F)F)nc4n23)cc1 | 19.6% (inactive) | –
Cc1ccc(S(=O)(=O)Nc2cccc3c2O[C@@H](CN(C)Cc2ccc(Cl)c(Cl)c2)[C@@H](C)CN([C@H](C)CO)C3=O)cc1 | 61.2% [at 11 µM] (inactive) | –
Cc1noc(C)c1S(=O)(=O)Nc1cccc2c1O[C@@H](CN(C)Cc1ccc(C(F)(F)F)cc1)[C@H](C)CN([C@H](C)CO)C2=O | 39.5% (inactive) | –
Cc1noc(C)c1S(=O)(=O)Nc1cccc2c1O[C@@H](CN(C)Cc1ccc(C(F)(F)F)cc1)[C@@H](C)CN([C@@H](C)CO)C2=O | 110% (inactive) | –
COC(=O)COc1ccc(S(=O)(=O)NCc2ccncc2)cc1 | 32.8% (inactive) | –
Cc1ccc(C)n1-c1ccc(C(=O)O)c(O)c1 | -8.69% (inactive) | –
Cc1ccc2c(CN3CCN(S(=O)(=O)c4ccc5c(c4)OCCO5)CC3)cc(=O)oc2c1C | 6.7% (inactive) | –
COc1ccc(S(=O)(=O)NCc2ccncc2)cc1OC | – | inactive
COc1ccc(-c2cc(C(=O)NNC(=S)NC(=O)c3c(-c4ccccc4)noc3C)[nH]n2)cc1 | -6.56% (inactive) | –
CC1(C)CC(NC(=O)C(=O)Nc2ccc(Cl)cc2)CC(C)(C)N1 | 60.4% (inactive) | –
COc1ccc2c(c1)[nH]c1c(N3CCN(Cc4ccc5c(c4)OCO5)CC3)ncnc12 | – | inactive
CCCOc1ccc(S(=O)(=O)NCc2cccnc2)cc1 | -9.22% (inactive) | –
C[C@H]1CCCCO[C@@H](CN(C)Cc2ccncc2)[C@@H](C)CN([C@@H](C)CO)C(=O)c2cc(NC(=O)Nc3ccccc3)ccc2O1 | 13.1% (inactive) | –
CCOc1ccc(S(=O)(=O)NCc2ccncc2)cc1OCC | 21.5% (inactive) | –
CCOc1ccc(S(=O)(=O)NCc2ccccn2)cc1 | 54.6% (inactive) | –
CCOc1ccc(S(=O)(=O)NC(C)c2ccncc2)cc1 (configuration not stated) | 40.5% (inactive) | –
O=C(CCc1ccc(S(=O)(=O)N2CCOCC2)cc1)Nc1nc(COc2ccccc2)cs1 | 5.38% (inactive) | –
Clc1ccc2c(c1)C(C1=NCCN1)c1ccccc1CS2 (configuration not stated) | – | inactive
